We go through 27 compounds from PubChem BioAssay (NCATS).

SMILES strings stand for the structures. Results filed as inconclusive are left out. Entries that show only a call come without a potency. Calls of active or inactive are those of the source. Unless noted, calls come from the whole dose curve; as a rule, active = well fitted curve in the direction sought with a large enough effect; inconclusive = small, poorly fitted or top-dose-only effect, or another doubt; inactive = no such curve, though single readings can be large; an effect the other way counts as inactive or inconclusive.

Assay [1] in a line: Confirmatory qHTS for small molecule stabilizers of the endoplasmic reticulum resident proteome: Secreted ER Calcium Modulated Protein (SERCaMP) assay (AID 1508628). Note: nearly all actives have a fitted effect of over 40% in size. Note: potency is the fitted concentration of half-maximal effect. The essentials:
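Reporter secretion upon ER calcium depletion (100 nM thapsigargin, 4 h, 37C) is measured as medium luminescence with coelenterazine, after 16 h compound pretreatment of SH-SY5Y-GLuc-SERCaMP cells; primary at three concentrations up to 38.3 uM, follow-up at 11 (up to 76.6 uM).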
(In general: In qHTS, concentration-response curves come from the screen itself.)

The nature of assay [2]: Primary qHTS for small molecule stabilizers of the endoplasmic reticulum resident proteome: Secreted ER Calcium Modulated Protein (SERCaMP) assay (AID 1508630). The essentials: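 The SH-SY5Y reporter protocol was run at 3 concentrations up to 38.3 uM (primary) or 11 concentrations (follow-up): 16 h compound, 100 nM thapsigargin for 4 h, then extracellular luciferase luminescence.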

The nature of assay [3]: Cytotoxicity counterscreen for inhibitors of SARS-CoV-2 cell entry (AID 1645845; calls by dose curve; note: nearly all actives have a fitted effect of over 50% in size). To be noted: outcome: dose series up to 57.1 µM unless noted. The essentials:
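ATP-content luminescence (ATPLite 1step, 15 min RT) read after 48 h compound exposure of Expi293F cells stably expressing human ACE2; normalized to cells-only wells and media-only wells.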
(Counterscreens check selectivity or assay interference.)

Assay [4] can be described thus: Primary qHTS to identify inhibitors of SARS-CoV-2 cell entry (AID 1645846; calls by dose curve; note: nearly all actives have a fitted effect of over 45% in size; note: potency is the fitted concentration of half-maximal effect). To be noted: activity change, negative = inhibition: at 57.1 µM (top of the series) unless noted. The procedure, abridged:
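Data are normalized to wells receiving SARS-CoV-2-S pseudoparticles and those given bald particles. Entry signal was luciferase luminescence in stable hACE2 Expi293F cells, 48 hr post-infection, after 1 hr compound pretreatment.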

The nature of assay [5]: Primary qHTS for inhibitors of nuclear receptor binding SET domain protein 2 (NSD2) in an isogenic RCH-ACV NSD2 p.E1099K mutant (9B) (AID 1645876). Note: nearly all actives have a fitted effect of over 70% in size. Note: potency is the fitted concentration of half-maximal effect.
Assay [6] in a line: Primary qHTS for inhibitors of nuclear receptor binding SET domain protein 2 (NSD2) in an RCH-ACV wild type WT cells (2C) (AID 1645877). Note: nearly all actives have a fitted effect of over 70% in size. Note: potency is the fitted concentration of half-maximal effect.
Assay [7] deals with Papain (Carica papaya) (UniProt P00784). Briefly: Primary qHTS assay for inhibitors of the protease papain (AID 1645873).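 Note: papain turnover of Z-FR-AMC read as the AMC fluorescence gain over 10 min.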
Papain (Carica papaya), sequence (P00784 whole entry, looked up): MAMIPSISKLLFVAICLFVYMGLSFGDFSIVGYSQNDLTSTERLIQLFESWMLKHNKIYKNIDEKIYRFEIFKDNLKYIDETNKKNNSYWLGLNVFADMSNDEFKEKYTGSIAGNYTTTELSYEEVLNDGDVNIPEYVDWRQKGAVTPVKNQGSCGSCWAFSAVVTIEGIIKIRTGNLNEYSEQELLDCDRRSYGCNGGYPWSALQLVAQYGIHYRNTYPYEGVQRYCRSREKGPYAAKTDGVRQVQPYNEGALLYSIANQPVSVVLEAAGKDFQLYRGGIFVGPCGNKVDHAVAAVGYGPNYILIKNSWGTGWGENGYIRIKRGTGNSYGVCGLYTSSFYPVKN
Assay [8] can be described thus: Cell Viability qHTS for small molecule stabilizers of the endoplasmic reticulum resident proteome (AID 1508629).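 Note: human SH-SY5Y neuroblastoma cells carrying the GLuc-SERCaMP reporter; compound exposure about 46 h in total before the viability read.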 To be noted: cell viability counter-screen, 100 nM thapsigargin for final 4 h.
Assay [9] in a line: A High-Content qHTS Against Drug Library for the Identification of Small Molecules that Inhibit DYT1 Early Onset Primary Dystonia-Associated Cell Pathology (AID 1645839; calls by dose curve; note: potency is the fitted concentration of half-maximal effect). The essentials:
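High-content imaging quantified EGFP-TorsinA mislocalization in HEK293-derived cells inducibly expressing DYT1 mutant torsinA, after 48 h exposure to compound given together with tetracycline induction. Cell count served as a toxicity channel alongside %pathology.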

Assay [10] deals with Cytochrome P450 2C9 (Homo sapiens) (UniProt P11712). Briefly: Cytochrome P450 family 2 subfamily C member 9 (CYP2C9) small molecule antagonists: luciferase biochemical (cell-free) qHTS assay (AID 1645842; active = well fitted curve in the direction sought with a large enough effect in the repeat runs; an effect the other way counts as inactive or inconclusive; note: nearly all actives have a fitted effect of over 55% in size; note: potency is the fitted concentration of half-maximal effect). The procedure, abridged:
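P450-Glo CYP2C9 system: proluciferin substrate with enzyme in mix containing 0.4% BSA, 10 min at room temperature, then NADPH regeneration solution added and incubated 1 h at 37C. Detection reagent stopped reaction; luminescence read after 20 min as RLU.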

For assay [11], the target named is Catechol O-methyltransferase (Homo sapiens) (UniProt P21964). As to the kind of experiment: Confirmatory Screen for Target Class Profiling of Small Molecule Inhibitors of Methyltransferases (AID 1745852; calls by dose curve). To be noted: MTase-Glo luminescence, SAH detection, recombinant enzyme; measured here: COMT max response; stronger effect = lower value.
Catechol O-methyltransferase (Homo sapiens), sequence (P21964 whole entry, looked up): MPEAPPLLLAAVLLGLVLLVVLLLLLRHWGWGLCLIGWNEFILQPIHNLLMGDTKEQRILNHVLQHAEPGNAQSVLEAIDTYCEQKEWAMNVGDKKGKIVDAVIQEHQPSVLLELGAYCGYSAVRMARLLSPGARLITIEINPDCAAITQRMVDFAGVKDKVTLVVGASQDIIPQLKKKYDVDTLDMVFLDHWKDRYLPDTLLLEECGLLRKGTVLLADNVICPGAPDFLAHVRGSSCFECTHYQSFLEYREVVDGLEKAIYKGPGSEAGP
Assay [12] concerns the target Guanidinoacetate N-methyltransferase (Homo sapiens) (UniProt Q14353). The assay is described as above. To be noted: MTase-Glo luminescence, SAH detection, recombinant enzyme; activity change, negative = inhibition: at 57.3 µM (top of the series) unless noted.
Assay [13] addresses Cytochrome P450 2D6 (Homo sapiens) (UniProt P10635). Briefly: Cytochrome P450 family 2 subfamily D member 6 (CYP2D6) small molecule antagonists: luciferase biochemical (cell-free) qHTS assay (AID 1645840; active = well fitted curve in the direction sought with a large enough effect in the repeat runs; an effect the other way counts as inactive or inconclusive; note: nearly all actives have a fitted effect of over 55% in size). The procedure, abridged:
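P450-Glo CYP2D6 system: proluciferin substrate converted by enzyme to luciferin, read by luminescence proportional to activity. Enzyme-substrate mix with compound 10 min at room temperature, then NADPH regeneration 1 h before detection reagent.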

The target of assay [14] is Rap guanine nucleotide exchange factor 3 (Homo sapiens) (UniProt O95398). Briefly: Confirmatory qHTS for antagonist of cAMP-regulated guanine nucleotide exchange factor 3 (EPAC1) (AID 1645880). Note: nearly all actives have a fitted effect of over 55% in size. The procedure, abridged: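 Released BODIPY-GDP fluoresces less than Rap1-bound BODIPY-GDP; the signal is followed at 480/540 nm at 5-min intervals over 30 min, after 5 min at room temperature. Reactions contain 100 nM EPAC1, 250 nM RAP1B-BODIPY-GDP and 50 uM GDP; results are normalized to ATA and DMSO.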
Rap guanine nucleotide exchange factor 3 (Homo sapiens), sequence (O95398 whole entry, looked up): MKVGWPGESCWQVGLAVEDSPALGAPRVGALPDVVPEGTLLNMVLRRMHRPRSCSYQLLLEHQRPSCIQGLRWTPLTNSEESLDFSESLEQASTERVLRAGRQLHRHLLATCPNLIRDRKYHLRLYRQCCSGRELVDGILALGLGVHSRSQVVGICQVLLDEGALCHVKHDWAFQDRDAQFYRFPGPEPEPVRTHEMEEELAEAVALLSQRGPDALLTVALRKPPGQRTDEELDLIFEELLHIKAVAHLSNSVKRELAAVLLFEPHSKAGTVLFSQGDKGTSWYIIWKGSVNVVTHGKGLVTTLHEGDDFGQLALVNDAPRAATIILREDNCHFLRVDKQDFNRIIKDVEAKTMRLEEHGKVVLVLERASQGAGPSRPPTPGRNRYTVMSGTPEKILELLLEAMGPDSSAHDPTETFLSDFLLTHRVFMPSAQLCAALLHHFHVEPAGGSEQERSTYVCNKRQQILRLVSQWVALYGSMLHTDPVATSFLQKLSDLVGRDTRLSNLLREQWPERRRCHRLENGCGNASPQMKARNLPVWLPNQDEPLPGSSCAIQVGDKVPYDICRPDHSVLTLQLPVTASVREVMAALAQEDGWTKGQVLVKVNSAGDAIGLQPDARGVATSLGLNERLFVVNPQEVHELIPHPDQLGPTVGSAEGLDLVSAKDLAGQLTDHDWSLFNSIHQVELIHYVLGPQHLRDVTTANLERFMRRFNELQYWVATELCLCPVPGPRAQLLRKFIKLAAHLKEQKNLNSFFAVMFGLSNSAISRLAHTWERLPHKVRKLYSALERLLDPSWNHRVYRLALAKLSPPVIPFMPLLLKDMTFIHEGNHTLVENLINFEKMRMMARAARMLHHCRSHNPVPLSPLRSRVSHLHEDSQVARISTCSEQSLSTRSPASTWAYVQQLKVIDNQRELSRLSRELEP

The target is the same in assay [15]. As to the kind of experiment: Confirmatory qHTS for agonist of cAMP-regulated guanine nucleotide exchange factor 3 (EPAC1) (AID 1645881). Note: potency is the fitted concentration of half-maximal effect; nearly all actives have a fitted effect of over 75% in size.
Assay [16] concerns the target Rap guanine nucleotide exchange factor 4 (Homo sapiens) (UniProt Q8WZA2). Briefly: Confirmatory qHTS for agonist of cAMP-regulated guanine nucleotide exchange factor 4 (EPAC2) (AID 1645884).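 Note: nucleotide exchange releases bodipy-GDP from Rap1 and this lowers its fluorescence; potency is the fitted concentration of half-maximal effect; nearly all actives have a fitted effect of over 65% in size.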

Cytochrome P450 2C9 (Homo sapiens), sequence (P11712 whole entry, looked up): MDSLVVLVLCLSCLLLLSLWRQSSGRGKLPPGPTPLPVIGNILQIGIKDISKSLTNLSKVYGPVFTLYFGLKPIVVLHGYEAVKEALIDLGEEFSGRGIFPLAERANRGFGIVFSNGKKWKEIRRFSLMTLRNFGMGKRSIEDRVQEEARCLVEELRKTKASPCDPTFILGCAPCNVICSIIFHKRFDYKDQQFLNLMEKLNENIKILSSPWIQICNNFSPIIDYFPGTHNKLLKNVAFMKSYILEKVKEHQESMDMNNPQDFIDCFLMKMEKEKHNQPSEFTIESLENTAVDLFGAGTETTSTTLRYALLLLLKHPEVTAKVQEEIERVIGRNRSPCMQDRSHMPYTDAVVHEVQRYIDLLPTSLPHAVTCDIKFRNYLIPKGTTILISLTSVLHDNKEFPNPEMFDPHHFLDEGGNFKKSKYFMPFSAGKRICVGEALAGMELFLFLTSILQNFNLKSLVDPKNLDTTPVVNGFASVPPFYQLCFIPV
Cytochrome P450 2D6 (Homo sapiens), sequence (P10635 whole entry, looked up): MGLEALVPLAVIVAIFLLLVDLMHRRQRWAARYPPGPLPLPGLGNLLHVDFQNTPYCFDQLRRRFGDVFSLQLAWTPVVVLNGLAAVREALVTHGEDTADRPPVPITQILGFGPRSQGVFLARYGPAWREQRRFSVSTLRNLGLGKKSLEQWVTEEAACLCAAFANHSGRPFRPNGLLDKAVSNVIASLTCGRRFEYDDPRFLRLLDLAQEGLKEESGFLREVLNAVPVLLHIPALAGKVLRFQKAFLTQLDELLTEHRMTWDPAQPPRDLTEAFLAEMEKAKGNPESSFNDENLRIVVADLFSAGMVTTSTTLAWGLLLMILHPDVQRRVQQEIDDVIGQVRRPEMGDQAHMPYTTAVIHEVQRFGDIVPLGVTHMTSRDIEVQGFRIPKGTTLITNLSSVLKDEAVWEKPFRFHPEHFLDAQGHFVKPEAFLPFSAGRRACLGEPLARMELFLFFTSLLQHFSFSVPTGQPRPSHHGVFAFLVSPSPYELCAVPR
Rap guanine nucleotide exchange factor 4 (Homo sapiens), sequence (Q8WZA2 whole entry, looked up): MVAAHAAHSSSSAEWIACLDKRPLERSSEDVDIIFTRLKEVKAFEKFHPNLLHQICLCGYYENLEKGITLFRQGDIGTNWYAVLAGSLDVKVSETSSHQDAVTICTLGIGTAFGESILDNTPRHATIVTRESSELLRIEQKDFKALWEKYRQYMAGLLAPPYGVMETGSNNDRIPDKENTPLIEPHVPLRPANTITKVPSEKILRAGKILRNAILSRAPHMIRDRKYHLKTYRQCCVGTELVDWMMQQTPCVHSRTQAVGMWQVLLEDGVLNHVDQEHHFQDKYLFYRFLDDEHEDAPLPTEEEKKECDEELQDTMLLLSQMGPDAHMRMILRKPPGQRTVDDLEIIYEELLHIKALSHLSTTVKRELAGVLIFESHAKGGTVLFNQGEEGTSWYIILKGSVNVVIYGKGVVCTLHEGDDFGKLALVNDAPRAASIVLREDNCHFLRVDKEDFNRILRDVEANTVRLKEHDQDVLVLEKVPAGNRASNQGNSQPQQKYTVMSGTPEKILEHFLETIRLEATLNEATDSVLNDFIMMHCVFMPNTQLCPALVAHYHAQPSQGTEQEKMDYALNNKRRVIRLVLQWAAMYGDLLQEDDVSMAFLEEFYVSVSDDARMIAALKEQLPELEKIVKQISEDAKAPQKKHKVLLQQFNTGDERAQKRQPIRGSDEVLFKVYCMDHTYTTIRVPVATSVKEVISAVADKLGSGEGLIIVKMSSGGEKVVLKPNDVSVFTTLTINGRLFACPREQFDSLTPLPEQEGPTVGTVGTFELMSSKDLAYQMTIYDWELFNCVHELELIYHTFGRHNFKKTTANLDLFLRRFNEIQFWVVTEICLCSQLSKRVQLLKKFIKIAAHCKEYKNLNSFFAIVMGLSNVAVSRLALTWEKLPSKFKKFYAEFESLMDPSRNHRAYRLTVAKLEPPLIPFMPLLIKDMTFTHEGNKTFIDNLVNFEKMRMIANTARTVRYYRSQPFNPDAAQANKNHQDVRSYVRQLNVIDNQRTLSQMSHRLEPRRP

Take `COc1ccc2c(c1)[C@@]13CCCC[C@H]1[C@@H](C2)NCC3`: the Potency result in [1] was “inactive”.

Take `CC(=O)OCC1=C(C(=O)O)N2C(=O)[C@@H](NC(=O)CCC[C@@H](N)C(=O)O)[C@H]2SC1`: the outcome in assay [2] is “inactive”.

As to `NC(Cc1ccc(N(CCCl)CCCl)cc1)C(=O)O` (stereo unspecified), in assay [2], the outcome is “inactive”.

In the case of `C/C(O)=C(\C#N)C(=O)Nc1cc(Br)ccc1Br`, the outcome in assay [2] and in [3] was “inactive” each time. For the same compound, in assay [4], the activity change, negative = inhibition was -10.6%. The Potency result in assay [5] and in assay [6] was “inactive” throughout.

`C[Se]C[C@H](N)C(=O)O`: in assay [2], the outcome was “inactive”.

Consider `Oc1ccc2c3c1O[C@H]1c4[nH]c5ccccc5c4C[C@@]4(O)C(C2)N(CC2CC2)CCC314` (stereo partly specified), for which, in assay [1], the Potency is 12.6 µM (active). Also, the Potency entry in assay [7] is “inactive”.

Take `Cc1cccc(C(C)c2cnc[nH]2)c1C` (stereo unspecified): the outcome in [2] was “inactive”.

Consider `CN1CC[C@@]2(C)c3cc(OC(=O)Nc4ccccc4)ccc3N(C)[C@@H]12`, for which the Potency in assay [1] was 39.8 µM (active). For the same compound, the outcome in assay [2] was “inactive”.

For `CN1C2CCC1CC(OC(c1ccccc1)c1ccccc1N)C2` (stereo unspecified), the Potency in assay [1] is 31.6 µM (active). The Potency entry in assay [7] is “inactive”.

With `Clc1ccc(N2CC3CCC(C2)N3)nn1`, the max response in assay [8] is -7.5% (inactive). The Potency entry in [7] was “inactive”.

Turning to `CC(C)(O)[C@@H]1C2OC(=O)[C@@H]1[C@]1(O)C[C@H]3O[C@]34C(=O)O[C@H]2[C@]14C` (tested in a mixture with another compound), the outcome in [2] was “inactive”. Further, in [7], the Potency result was “inactive”.

`CCCN(CCC)CCc1c[nH]c2ccc(C(N)=O)cc12`: the outcome in [2] is “inactive”.

For `C[CH2][Hg][S]c1ccccc1C(=O)O`, the outcome in assay [2] was “inactive”. Also, the Potency in assay [9] is 5.01 µM (active); in assay [10], 3.47 µM (active); in assay [5] it was 0.668 µM (active); in assay [6], 0.841 µM (active).

On to `C=CCN1CC[C@]23c4c5ccc(O)c4O[C@H]2/C(=N/NC(=O)c2ccccc2)CC[C@@]3(O)[C@H]1C5`, for which, in assay [2], the outcome was “inactive”.

On to `COc1ccc2c(c1)C13CCCCC1C(C2)N(C)CC3` (stereo unspecified), for which, in assay [1], the Potency was 2 µM (active). Further, the Potency entry in assay [7] was “inactive”.

Turning to `C[C@@H]1O[C@H](C[N+](C)(C)C)CS1`, the outcome in assay [2] is “inactive”.

For `O=C(O)c1cc[c]([Hg][Cl])cc1`, the outcome in [2] is “inactive”.

Take `NCC(O)c1cc(O)c(O)cc1F` (stereo unspecified): the Potency result in assay [1] and in [7] was “inactive” throughout. For the same compound, the activity in assay [11] stood at 129%. Moreover, in assay [12], the activity change, negative = inhibition was 4.77%.

As to `C[C@H](N)CN1CCc2ccc(Br)cc21`, the max response in [8] is -3.5% (inactive). Moreover, in assay [7], the Potency result was “inactive”.

For the compound `COc1ccc(OC)c(C(O)C(C)N)c1` (stereo unspecified), the outcome in [2] was “inactive”. Moreover, the Potency entry in [13] and in assay [10] was “inactive” each time.

`CC(C)[C@@]1(NC(=O)[C@@H]2C[C@@H]3c4cccc5[nH]cc(c45)C[C@H]3N(C)C2)O[C@@]2(O)[C@@H]3CCCN3C(=O)[C@H](Cc3ccccc3)N2C1=O`: the Potency in assay [1] was 25.1 µM (active).

Regarding `COc1ccc2c(c1)c(CCN1CCOCC1)c(C)n2C(=O)c1cccc(Cl)c1Cl`, the outcome in assay [2] was “inactive”.

Regarding `C=CCN(C1=NCCN1)c1c(Cl)cccc1Cl`, the outcome in assay [2] is “inactive”.

Turning to `O=c1c2ccccc2[se]n1-c1ccccc1`, the outcome in assay [2] is “inactive”.

On to `NCC(CP(=O)(O)O)c1ccc(Cl)cc1` (stereo unspecified), for which the outcome in [2] is “inactive”.

Consider `N[C@@H](CCl)C(=O)O`, for which the outcome in [2] was “inactive”.

Regarding `O=C1OC2(c3cc(Br)c(O)cc3Oc3c2cc(Br)c(O)[c]3[Hg])c2ccccc21` (stereo unspecified), the outcome in assay [2] was “inactive”. In addition, the Potency in assay [4] was 10 µM (active); in [15], 4.75 µM (active); in [16] it was 1.34 µM (active). Moreover, the activity, negative = inhibition in assay [14] is 245% [at 22 µM] (inactive).
